# Reference: PubChem BioAssay AID1478 (National Center for Advancing Translational Sciences (NCATS), 2009)
# Where “and” joins values, the source holds several entries; their conditions need not be identical. Identical values can stand only once. The whole screen tested about 200,000 compounds, of which about 860 (0.43%) were called active. The sample as a whole holds a higher share of actives than the screen did. A structure can be active in one record and inactive in another. A number with no mark means an inactive call. Calls come from the whole dose curve; as a rule, active = well fitted inhibition curve with a large enough effect; inconclusive = small, poorly fitted or top-dose-only effect; inactive = flat fitted curve, though single readings scatter.
# Molecular target: Cruzipain (Trypanosoma cruzi) (UniProt P25779)
# Sequence (P25779 123-467 limits assumed): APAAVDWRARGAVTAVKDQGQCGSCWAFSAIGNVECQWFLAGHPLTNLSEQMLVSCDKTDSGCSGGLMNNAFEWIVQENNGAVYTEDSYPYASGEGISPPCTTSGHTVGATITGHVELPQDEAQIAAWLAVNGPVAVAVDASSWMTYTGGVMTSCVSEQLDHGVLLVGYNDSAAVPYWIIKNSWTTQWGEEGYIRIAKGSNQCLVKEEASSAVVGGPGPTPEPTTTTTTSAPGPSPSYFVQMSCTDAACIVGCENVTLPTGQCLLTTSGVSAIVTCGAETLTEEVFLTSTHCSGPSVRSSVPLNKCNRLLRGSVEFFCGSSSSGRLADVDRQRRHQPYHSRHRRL
# Test: qHTS Assay for Promiscuous and Specific Inhibitors of Cruzain (with detergent); note: nearly all actives have a fitted effect of over 40% in size
# Settings: purified cruzain, Z-FR-AMC fluorescence, 0.01% Triton
# Description: Cruzain (3.4.22.51) is a cysteine protease from the tropical parasite Trypanosoma cruzi. Dual qHTS experiment was performed against the NCGC compound collection in order to 1) identify novel inhibitors of the enzyme and 2) profile the compound collection for promiscuous inhibitors operating via colloidal aggregation (by performing detergent-free and detergent-containing comparison screens). Cruzain was assayed by the use of fluorogenic coumarin-based substrate Z-FR-AMC: proteolytic cleavage releases AMC, whose fluorescence is measured at 360 nm excitation and 450 nm emission. Purified cruzain was supplied by the labs of Prof. James McKerrow and Brian Shoichet, UC San Francisco.
# This assay had 0.01% Triton X-100 concentration. See also releated assay "qHTS Assay for Promiscuous and Specific Inhibitors of Cruzain (without detergent)" with 0.00005% Triton X-100.
# See following references for additional details:
# Assay Provider: Shoichet, Brian; University of California, San Fancisco
# Screening Center PI: Austin, C.P.
# Screening Center: NIH Chemical Genomics Center [NCGC]
# Buffer: 100 mM Sodium Acetate, pH 5.5, 5 mM DTT, Triton X-100 concentration: 0.01%.
# Buffer in columns 3 and 4 as negative control (no enzyme).
# Substrate solution: 2 uM final concentration of Z-FR-AMC (catalog number I-1160, Bachem) dispensed throughout the plate.
# Enzyme: 1.5 nM Cruzain final concentration in columns 1, 2, 5-48. Column 1 is neutral (100% activity). Column 2 contained titration of covalent inhibitor K11777, starting concentration 1 mM, then 1:2 dilution in duplicate).
# Three uL of enzyme or buffer were dispensed to 1536-well Greiner black solid bottom plates. Compounds and controls (23 nL) were transferred via Kalypsys PinTool. The plates were incubated for 15 min at room temperature, and then 1 uL of substrate solution was added to start the reaction. The plates were immediately transferred to and read 4 times every 30 seconds for 2 min on ViewLux High-throughput CCD imager (Perkin-Elmer) using 360 nm excitation and 450 nm emission fluorescence protocol. The fluorescence intensity difference between the third and the first time points (time lapse of 60 seconds) was used to compute reaction progress.
# Potency is the fitted concentration of half-maximal effect.
SMILES,"max response, negative = inhibition",Potency
Cc1ccc(NC(=O)CSc2nnc3[nH]c(=O)cc(C)n23)cc1Cl,-1.01%,
COc1cc(OC)c(N(C)C(=O)c2cc3c(=O)oc4ccccc4c3s2)cc1Cl,-0.489%,
CC(=O)c1cccc(Nc2ccc3cc(S(=O)(=O)N4CCC(C)CC4)ccc3n2)c1,-2.76%,
CC(=O)c1c(O)c(C)c(O)c(Cc2c(O)c3c(c(C(=O)/C=C\c4ccccc4)c2O)OC(C)(C)C=C3)c1O,,31.6 µM (active)
Cc1ccccc1CN1CCC(CNC(=O)c2c(C)oc3ncnc(N4CCCCC4)c23)CC1,1.4%,
N#Cc1nc(N)nc(N(c2ccccc2)c2ccccc2)n1,,2.24 µM (active)
CCOc1ccc(CNC(=O)C2CCCN(S(=O)(=O)N(CC)c3ccc(OCC)cc3)C2)cc1 (stereo not given),3.48%,
CC(=O)CCC(=O)c1ccc2ccccc2c1,-3%,
COc1ccccc1NC(=O)C(=O)c1cc(C)n(-c2ccccc2F)c1C,-2.07%,
Nc1cc(=O)nc(SCc2ccccc2)n1Cc1ccco1,-10.9%,
CNc1ccc(-c2nc(-c3ccco3)no2)cc1[N+](=O)[O-],-3.84%,
O=C(NCc1ccccn1)c1ccc2nc(-c3ccco3)c(-c3ccco3)nc2c1,,22.4 µM (active)
Cc1cc(-c2ccc(C)c(S(=O)(=O)N3c4ccccc4CC3C)c2)on1 (stereo not given),-1.84%,
Cc1cc(C(=O)Nc2ccccc2N2CCOCC2)c2ccccc2n1,7.98%,
O=C(NCc1ccco1)c1cc(-c2cccnc2)nc2ccc(Cl)cc12,-13.8%,
Clc1ccccc1-c1cc(NCCN2CCOCC2)ncn1,0.682%,
COc1ccc2c(Sc3ccc(C)cc3)c(C(=O)NC(C)c3ccccc3)[nH]c2c1 (stereo not given),-7.2%,
Cc1ccc(C(=O)COC(=O)C(Cc2c[nH]c3ccccc23)NC(=O)c2ccc(Br)cc2)cc1 (stereo not given),-0.996%,
CC(=O)N1CCCc2cc(S(=O)(=O)N3CCC(C(=O)NC4CCCCC4)CC3)ccc21,-0.0735%,
COC(=O)c1scc(-c2ccc(C)cc2)c1S(=O)(=O)Nc1cc(Cl)c(OC)cc1OC,-7.07%,
CCOc1ccccc1NC(=O)CSc1ncc(S(=O)(=O)c2ccc(C(C)(C)C)cc2)c(=O)[nH]1,,28.2 µM (active)
CCOC(=O)c1ccc(-n2c(CCC(=O)O)ccc2-c2ccccc2)cc1,-12%,
COc1ccc(C)cc1-n1nnnc1SCC(=O)c1cc(C)n(Cc2ccco2)c1C,-1.61%,

SMILES,"max response, negative = inhibition",Potency
Cc1nnnn1/C(=C\c1ccccc1)C(=O)OCC(=O)N1CC2(C)CC1CC(C)(C)C2 (stereo not given),-0.133%,
Cc1ccc(C)c(NC(CC(=O)c2ccccc2)C(=O)OCC(=O)c2cccs2)c1 (stereo not given),-3.94%,
CCOc1ccc(NC(=O)c2cc3c(=O)n(Cc4cccs4)ccc3nc2C)cc1,-4.36%,
COc1ccc(OC)c(-n2nnc(-c3nc(-c4cc(OC)c(OC)c(OC)c4)no3)c2C)c1,2.73%,
O=C(NCc1ccc2c(c1)CCN2C(=O)c1ccccc1)c1ccccc1,1.91%,
O=C(Nc1cc(C(F)(F)F)ccc1Cl)c1nc2ccccc2nc1N1CCCCC1,2.61%,
Cc1cccc(C(=O)NCCc2nc3ccccc3n2Cc2ccccc2Cl)c1,,8.91 µM (active)
Cc1cc(C)cc(NS(=O)(=O)c2ccc(-c3cc(C)no3)s2)c1,-11.1%,
COc1ccc(CNC(=O)c2cc3cccc(OC)c3oc2=O)cc1,-0.986%,
COc1ccc(OC)c(CNC(=O)Cn2nc(C)c3c(C)n(-c4ccccc4)nc3c2=O)c1,-2.6%,
Cc1cccc(C(=O)NCC(=O)OCC(=O)N2CC3(C)CC2CC(C)(C)C3)c1 (stereo not given),,14.1 µM (active)
Cc1ccccc1-c1nc(SCC(=O)N(C)c2ccccc2)c2c(=O)n(C)c(=O)n(C)c2n1,0.835%,
c1ccc(-c2nnc(SCc3nc4ccccc4[nH]3)o2)cc1,,25.1 µM (active)
COc1cc(OC)c(NC(=O)c2cc(S(=O)(=O)N3CCCC3)cn2C)cc1Cl,-0.944%,
CC(=O)c1ccc(NC(c2ccc(F)cc2)c2nnc(-c3ccccc3)o2)cc1 (stereo not given),-5.26%,
CC(C)Nc1nc(N(c2ccccc2)c2ccccc2)nc(-n2ccnc2)n1,1.14%,
Cc1cc(=O)c2cc(C(=O)Nc3cccc(C)c3C)ccc2[nH]1,-3.15%,
O=C(Nc1nnc(SCc2ccccc2)s1)c1ccco1,0.832%,
CCC(=O)N1CCc2cc(CNS(=O)(=O)c3ccc(Br)s3)ccc21,-0.767%,
Cc1ccc(-c2noc(-c3nnn(-c4cccc(C(F)(F)F)c4)c3N)n2)cc1,0.534%,
COc1ccc(Cc2nc3ccc(C(=O)NCc4ccc(OC)cc4OC)cc3o2)cc1,-5.34%,
COc1cccc(-c2cc(C(=O)Nc3ccc(C)cc3)[nH]n2)c1,-0.83%,
O=C(CSc1n[nH]c(-c2ccccc2)n1)N1CCCCC1,2.8%,

SMILES,"max response, negative = inhibition",Potency
O=C(CC(c1cccs1)N1Cc2ccccc2C1=O)Nc1ccc(F)cc1F (stereo not given),-5.84%,
CCOc1ccc(-c2nonc2NC(=O)c2oc3ccc(C)cc3c2C)cc1OCC,-1.93%,
COc1cccc(C(=O)NCC(=O)OCc2cc(=O)n3ccsc3n2)c1,-1.65%,
Cc1ccccc1CSc1nc2c([nH]c3ccccc32)c(=O)n1C,-1.56%,
O=C(/C=C/c1ccccc1)c1ccccc1O,-1.13% and 3.47%,
NC(=S)N/N=C/c1coc2cc(Cl)ccc2c1=O,-8.88%,
Cc1ccc(-c2c3c(=O)n(C)c(=O)n(C)c3cn2-c2ccccc2O)cc1,0.548%,
CC(C)C[C@H](NC(=O)[C@@H]1O[C@H]1C(=O)O)C(=O)NCCCCN=C(N)N,,0.0562 µM (active)
Cn1c(C(=O)NCCCN2CCN(c3cccc(Cl)c3)CC2)cc2c(=O)n(C)c3ccccc3c21,-27.7%,
CCOc1ccc(N(C)S(=O)(=O)c2cc(-c3cnc(C)o3)ccc2OC)cc1,-8.69%,
COc1cc(NC(=O)Nc2ccc(C)cc2)cc([N+](=O)[O-])c1,-3.61%,
CCc1ccccc1NC(=O)c1cnn(-c2ccc(F)cc2)c1C1CCNCC1,-1.82%,
COc1ccc(OC)c(-n2nnc3c(sc4nc(C)c(Br)c(C)c43)c2=O)c1,-8.66%,
Cc1ccc(S(=O)(=O)c2c(Nc3cccc(Cl)c3)sc(C(=O)c3ccc4c(c3)OCO4)c2N)cc1,-3.98%,
Cc1ccc(-c2cn3c(n2)sc2cc(C(=O)NCc4cccs4)ccc23)c(C)c1,-2.89%,
Clc1ccccc1CSc1nncn2c1cc1occc12,-2.67%,
CC(=O)NC1=NN(C(C)=O)C(C)(CCS(=O)(=O)c2ccc(Cl)c(Cl)c2)S1 (stereo not given),-3.08%,
Clc1ccc(-c2nnc(SCc3nc4ccccc4s3)o2)cc1,-2.22%,
Cc1ccccc1CNC(=O)C(=O)NCC(c1cccs1)S(=O)(=O)c1cccs1 (stereo not given),-2.25%,
Cc1nn(C(C)C(=O)NCCc2ccccc2)c(=O)c2c1sc1ccccc12 (stereo not given),-6.56%,
O=C(NCCCO)C(=O)Nc1c2c(nn1-c1ccc(F)cc1)CSC2,-6.19%,
COc1cc(-c2noc(-c3ccc(N4CCCC4)c([N+](=O)[O-])c3)n2)cc(OC)c1OC,-7.32%,
Nc1nc(SCc2ccccc2Cl)n[nH]1,1.94%,

SMILES,"max response, negative = inhibition",Potency
Oc1c(Cl)cc(Cl)c(Cl)c1Cc1c(O)c(Cl)cc(Cl)c1Cl,-22.8%,25.1 µM (active)
O=C(CSc1ncc(S(=O)(=O)c2ccc(Br)cc2)c(=O)[nH]1)Nc1ccc2c(c1)OCCO2,-23.7%,
Cc1ccc(C2C=C(c3ccc(Cl)cc3)Nc3nc(NC(=O)CCC(=O)O)nn32)cc1 (stereo not given),0.942%,
Cc1cccc(CNC(=O)c2cnc3sc(N4CCCCC4)nn3c2=O)c1,3.23%,
CCN1CCN(C(c2ccc(C)cc2)c2c(O)cc(C)n(Cc3ccco3)c2=O)CC1 (stereo not given),0.51%,
Cc1ccc(-n2ncc3c(NCCCn4ccnc4)ncnc32)cc1Cl,-0.0419%,
CCc1ccc(NC(=O)c2cnc3c(-c4ccccc4)c(C)nn3c2C)cc1,-6.46%,
COc1ccccc1NC(=O)CCC(=O)N1CC(C)Oc2ccc(C)cc21 (stereo not given),-2.9%,
CNC(=O)c1cc2c(ccc3ccccc32)oc1=N,,28.2 µM (active)
CC(C)c1ccc(NC(=O)C2CCN(c3nc(-c4ccc(C(C)C)cc4)no3)CC2)cc1,0.837%,
Cc1ccccc1OCc1nc2c3cnn(-c4ccccc4F)c3ncn2n1,-0.812%,
CCOc1cccc(C(=O)Nc2nnc(S(=O)(=O)N(C)c3ccc(C)cc3)s2)c1,-2.64%,
COc1ccc(Cn2c(C(=O)O)c(CNCc3cccc(OC)c3)c3ccc(C)cc32)cc1,-10.4%,
Cc1ccccc1CSCCNC(=O)C1CCN(S(=O)(=O)Cc2ccccc2)CC1,-4.58%,
O=C(/C=C/c1ccccc1)c1ccoc1,-1.4%,
Cc1ccc(SCCC(=O)OCC(=O)Nc2ncc(Cl)cc2Cl)cc1,,25.1 µM (active)
O=C(COc1ccccc1)NCCc1nc2ccccc2[nH]1,,15.8 µM (active)
Cc1cc(C(=O)COC(=O)CNC(=O)c2ccc(F)cc2)c(C)n1Cc1ccco1,,14.1 µM (active)
Clc1ccccc1SCc1nc2ccccc2[nH]1,-1.73%,
COc1ccc(OCCCn2c(C)nc3cc(C)c(C)cc32)cc1,-3.67%,
